Screening data deposited in PubChem BioAssay by National Center for Advancing Translational Sciences (NCATS).
GLP1R inv ag: qHTS of GLP-1 Receptor Inverse Agonists (Inhibition Mode) | Glucagon-like peptide 1 receptor (Homo sapiens), P43220 | HEK293 GLP-1R CRE-luciferase, luminescence, 24 h; GLP-1R form is constitutively active | Potency, µM (top dose mostly 38.3 µM), for inactives: at the highest dose activity change, negative = inhibition, most hits filed as inhibitors | hit rate 1.6% among 410,000 | AID 624417, 2012; also: % is scaled to controls: 0 for no effect and ±100 for the full control effect; nearly all actives have a fitted effect of over 55% in size
Target sequence (P43220 whole entry, looked up): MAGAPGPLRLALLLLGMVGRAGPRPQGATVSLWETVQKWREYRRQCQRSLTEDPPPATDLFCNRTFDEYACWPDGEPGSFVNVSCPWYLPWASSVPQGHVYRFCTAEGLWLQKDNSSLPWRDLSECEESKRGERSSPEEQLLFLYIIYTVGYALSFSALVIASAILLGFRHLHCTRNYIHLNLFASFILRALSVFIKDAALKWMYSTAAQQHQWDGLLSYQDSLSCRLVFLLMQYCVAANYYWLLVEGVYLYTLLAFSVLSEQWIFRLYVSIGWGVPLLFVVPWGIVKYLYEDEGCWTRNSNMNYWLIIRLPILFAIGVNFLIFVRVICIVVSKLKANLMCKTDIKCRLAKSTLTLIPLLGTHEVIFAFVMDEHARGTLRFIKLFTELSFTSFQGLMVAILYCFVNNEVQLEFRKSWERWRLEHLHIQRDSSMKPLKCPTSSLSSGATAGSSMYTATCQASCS
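Readout was luciferase luminescence, measured 12 min after detection reagent at room temperature. Beforehand, GLP-1R reporter HEK293 cells had sat 12 h, then received compounds for 24 hr at 37 deg C.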
RORg inh: qHTS for inhibitors of ROR gamma transcriptional activity. Potency, µM (series often up to 53.6 µM), without a hit: top-dose activity change, negative = inhibition, usual class: inhibitors. hit rate 5.4% among 310,000. AID 2551, 2010. Drosophila S2 Gal4-RORgamma UAS-luciferase reporter, 20 h; also: % is scaled to controls: 0 for no effect and ±100 for the full control effect; nearly all actives have a fitted effect of over 60% in size
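Using a luciferase readout, inhibitors were identified by reduced reporter activity in Drosophila cells coexpressing a copper-inducible Gal4–ROR gamma fusion and UAS-driven Photinus luciferase, incubated 20 hr after 700 uM copper sulfate.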
VP16 counter: VP16 counterscreen qHTS for inhibitors of ROR gamma transcriptional activity; Drosophila S2 Gal4-VP16 UAS-luciferase, luminescence, 20 h; Potency, µM (doses to about 53.6 µM), for the others: top-dose activity, negative = inhibition, most hits filed as inhibitors; hit rate 3.5% among 310,000; AID 2546, 2010;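 also: Gal4-VP16 expression switched on by copper sulfate through the metallothionein promoter; % is scaled to controls: 0 for no effect and ±100 for the full control effect; nearly all actives have a fitted effect of over 50% in size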
GLP1R cytotox: qHTS of GLP-1 Receptor Inverse Agonists: Cytotox Screen; HEK293 cAMP-luciferase reporter cells, luminescence, 24 h; hit rate 0.13% among 410,000; Potency, µM (top dose mostly 38.3 µM), without a hit: top-dose activity change, negative = inhibition, hits mostly inhibitors;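 also: loss of luciferase light is scored as toxicity; % is scaled to controls: 0 for no effect and ±100 for the full control effect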
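Cells in DMEM/10% Nu serum/1% pen-strep, 1536-well format. Pre-incubated 12 h, dosed with 23 nL compound, incubated a further 24 h. Luciferase detection, 12 min at room temp, luminescence.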
GLP1R ag: qHTS of GLP-1 Receptor Agonists | Glucagon-like peptide 1 receptor (Homo sapiens), P43220 | HEK293 GLP-1R CRE-luciferase, luminescence, 4-6 h; cells express a hypersensitive GLP-1R form | Potency, µM (titrated, usually from 45.6 µM), inactives show top-dose activation, usual class: activators | hit rate 0.007% among 380,000; also: % of control where 0% means no effect
An asterisk follows results filed as active; ? = inconclusive; . = not tested or not shown; [ ] = remark or other dose. Rows were chosen to be rich in hits. Some 5.9% of all compounds tested hit in one or more screens of this group. Calls follow the shape of the dose curve; as a rule, active = well fitted curve in the direction sought with a large enough effect; inconclusive = small, poorly fitted or top-dose-only effect, or another doubt; inactive = no such curve, though single readings can be large; an effect the other way counts as inactive or inconclusive. Potency is read from the fitted curve at half-maximal effect.

SMILES | GLP1R inv ag | RORg inh | VP16 counter | GLP1R cytotox | GLP1R ag
CCOc1ccc2nc(NC(=O)CSc3ccc(Cl)cc3)sc2c1 | ? | 11µM* | ? | 5% | -5%
CCC1(C)Cc2c(sc3nc(SC)[nH]c(=S)c23)CO1 (stereo not drawn) | 27% | ? | 6.3µM* | -3% | 2%
COc1cc(N(C)C)cc(CN(C)CCc2ccc([N+](=O)[O-])cc2)c1O | . | ? | -2% | . | .
O=C(NC(=S)Nc1cc(C(F)(F)F)ccc1N1CCOCC1)c1sc2ccccc2c1Cl | 28% | 2.2µM* | 4µM* | -12% | -5%
Cc1ccc(C(=O)NC(=S)Nc2ccc(S(=O)(=O)N(C)c3ccccc3)cc2)cc1 | -13% | 7.1µM* | ? | -12% | -9%
CN(C)c1ccc(/C=C2\SC(=O)N(CCc3nnc(N)s3)C2=O)cc1 | ? | 2.5µM* | 4.5µM* | -34% | -6%
COc1cc(/C=C2\SC(=S)N(C(Cc3ccccc3)C(=O)O)C2=O)ccc1O (stereo not drawn) | -4% | 0% | -21% | 10µM* | -4%
O=C(C1CCC1)N1CCN(c2ccc(C(F)(F)F)cc2[N+](=O)[O-])CC1 | -15% | 7.1µM* | 4µM* | -3% | -3%
Cc1cccc(NC(=O)C2CCCN(C(=O)NC3CCCCC3)C2)c1C (stereo not drawn) | 1% | 13% | 0% | 1% | -9%
CC(=O)Nc1ccc(S(=O)(=O)Nc2ccc3c(c2)OCCO3)cc1Cl | 27% | ? | 13µM* | 5% | 6%
CCC(C)(C)n1nnnc1C(c1cccnc1)N1CCCc2ccccc21 (stereo not drawn) | 0% | 1% | -25% | -5% | 10%
C[n+]1cn(/N=C/c2ccccc2)c2ccccc21 | 2% | -9% | -24% | 16% | 4%
COc1ccc(-c2cccc3c2C2CC3CCN2C(=O)OCc2ccccc2)cc1 (stereo not drawn) | 22µM* | . | . | 1% | -1%
FC(F)(F)c1ccccc1NC(=S)N1CCc2ccccc2C1 | ? | 16µM* | ? | 3% | 9%
CCN(C(=O)CSc1nc2ccccc2n1CC(=O)Nc1cccc(C#N)c1)c1ccccc1 | ? | . | . | 9% | .
CCSc1nnc(NC(=O)c2ccc3ccccc3n2)s1 | 5µM* | 1µM* | 0.71µM* | ? | -19%
Cc1cccc(/C(N)=N/OC(=O)c2cccs2)c1 | 30% | 8.9µM* | ? | ? | -3%
CN(C)c1ccc(/C=N\NC(=O)c2csnn2)cc1 | ? | ? | 18µM* | 21% | -44%
CN1CCN(C(=S)NC(=O)c2ccco2)CC1 | -12%[7.66 µM] | 3.5µM* | 14µM* | -3%[7.66 µM] | 0%
CCC1CCCCN1C(=O)COc1c(Br)cc(Br)c2cccnc12 (stereo not drawn) | ? | 13µM* | ? | -5% | 12%
O=C(CS(=O)c1ccccc1[N+](=O)[O-])Oc1ccc(Br)cc1 (stereo not drawn) | 8% | 3% | -19% | -3% | 0%
C=CCn1c(-c2ccc(OC)c(OC)c2)cs/c1=N\c1ccccn1 | -2% | ? | ? | -27% | 10%
CCN1C(=O)[C@H]2[C@H]3[C@H](O)[C@H](O)C/C(=N/O[C@@H](C)c4cn([C@H](CO)Cc5ccccc5)nn4)[C@@H]3CC[C@@H]2C1=O | . | 4%[10 µM] | -1%[10 µM] | . | .
Cc1ccc(S(=O)(=O)N2CCC(N3CCN(C)CC3)CC2)cc1Cl | 2.5µM* | -26% | -11% | 29% | 7%
CC(=O)Nc1sc2c(c1CN1CCCC1)CCCC2 | -29% | -10% | 12% | -4% | 7%
SMILES | GLP1R inv ag | RORg inh | VP16 counter | GLP1R cytotox | GLP1R ag
Cc1ccc(C)c(C(C)NC(=S)NCc2ccc(F)cc2)c1 (stereo not drawn) | ? | 5µM* | 1.4µM* | ? | -2%
S=C(Nc1ccc(Br)cc1)N1CCN(c2ccccn2)CC1 | ? | 11µM* | ? | 1% | -5%
O=C(O)CC(NC(=O)Cc1ccccc1)c1ccccc1 (stereo not drawn) | 18% | -15% | -13% | 4% | -1%
COCc1nnc(NC(=O)c2ccc(S(=O)(=O)N(CC(C)C)CC(C)C)cc2)o1 | ? | 0.63µM* | 2.5µM* | -24% | -2%
Cc1oc(-c2ccc3c(c2)OCCO3)cc1C(=O)NCC(=O)O | ? | 7.1µM* | ? | -6% | -2%
COc1ccccc1NC(=O)c1c(C)cc(C)nc1SCC(=O)c1ccc(Cl)cc1 | 5% | . | . | 4% | .
Cc1ccc(C2=NC3(CCCCC3)NC2=S)cc1 | 0% | 2µM* | 4µM* | -21% | -2%
Cc1noc2ncnc(Sc3c(Cl)cccc3Cl)c12 | 0% | -111% | 16µM* | 4% | -22%
OC[C@H]1OC(O)[C@H](O)[C@@H](O)[C@@H]1O (stereo partly drawn) | . | 26% | 0% | . | .
CC(C)(C)C(=O)N1CCC(O)(CS(=O)(=O)Cc2ccccc2Cl)CC1 | 7% | ? | 5.6µM* | 8% | -3%
CC1=CC(C)(C)N2C(=O)C3(SCC(=O)N3c3ccc(F)cc3)c3cc(C)cc1c32 (stereo not drawn) | 0% | 16µM* | 0% | 1% | 7%
COc1cc(OC)c(NC(=O)C(C)n2nc(-c3ccc(C)c(C)c3)ccc2=O)cc1Cl (stereo not drawn) | ? | . | . | 2% | .
COc1cc2c(cc1NC(=O)COc1ccccc1OC)oc1ccccc12 | 0% | 0% | 6%[0.365 µM] | -5% | -13%
COc1ccc(-n2cnc(N)c2C(=O)c2cccc([N+](=O)[O-])c2)cc1 | ? | 11µM* | -19% | -23% | 0%
Cc1ccccc1NS(=O)(=O)c1ccc(C(=O)NCC(c2ccco2)N(C)C)cc1 (stereo not drawn) | ? | . | . | 0% | 6%
COc1cccc(C2C=C(c3ccc(C)cc3)Nc3c(C(=O)Nc4ccc(F)cc4)cnn32)c1OC (stereo not drawn) | 9% | . | . | 24% | .
Oc1c(C(Nc2cccc(C(F)(F)F)c2)c2cccnc2)ccc2cccnc12 (stereo not drawn) | ? | 2.5µM* | 2.8µM* | -32% | -3%
COc1ccc(C(=O)NC(C)c2nc3ccccc3[nH]2)cc1OC (stereo not drawn) | 27% | -8% | -4% | -1% | 2%
O=C(O)CN1C(=O)C=CC1=O | 15% | . | . | 0% | -2%
CC(C)c1ccc(C(=O)Nc2cccc3cccnc23)cc1 | 0% | . | . | -10% | 8%
O=C(c1cccc(F)c1)N1CCC[C@@]2(CCN(Cc3ccccc3)C2)C1 | . | -7% | -3% | . | .
CC(=O)c1ccc(N2CCN(C(=O)COc3ccc4c(c3)CCC4)CC2)cc1 | -15% | ? | -16% | -6% | 6%
Cc1c(Cl)cccc1NC(CC(=O)c1ccccc1)C(=O)O (stereo not drawn) | -29% | 7.9µM* | 6.3µM* | -15% | -2%
Cc1ccc(CNC(=O)c2ccc3c(=O)n(-c4ccccc4)c(=O)[nH]c3c2)cc1 | -12% | . | . | 8% | .
COc1ccccc1CNC(=O)c1cn(C)c2ccc(S(=O)(=O)N3CCC(C)CC3)cc2c1=O | -3% | . | . | -6% | .
